# Most compounds without a hit are left out; they make up all but 18% or so of the library.
# TDP1 cell noCPT: qHTS for Inhibitors of human tyrosyl-DNA phosphodiesterase 1 (TDP1): qHTS in cells in absence of CPT | DT40 Tdp1-/- hTDP1 cells, no CPT, ATP luminescence, 48 h | Potency, µM (titrated, usually from 46.2 µM), for the others: top-dose activity change, negative = growth inhibition, actives largely listed as inhibitors | 420,000 tested, 15% active | AID 686978, 2013; also: potency is read from the fitted curve at half-maximal effect; nearly all actives have a fitted effect of over 55% in size
#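 Growth kinetics read by CellTiter-Glo luminescence after ≥48 hr at 37 °C. Cells: DT40 Tdp1-/- stably carrying human TDP1, 400 per well, compound exposure in the absence of CPT (DMSO vehicle).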
# TDP1 cell CPT: DT40-hTDP1 cell growth loss with CPT; chicken DT40 Tdp1-/-;hTDP1 cells + 20 nM CPT, ATP luminescence, 48 h; Potency, µM (doses to about 46.2 µM), without a hit: at the top dose activity change, negative = growth inhibition, hits mostly inhibitors; 420,000 tested, 12% active; also: potency is read from the fitted curve at half-maximal effect; nearly all actives have a fitted effect of over 55% in size
#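 Chicken DT40 Tdp1-/- cells stably complemented with human TDP1 were seeded at 400 cells/well in medium containing 20 nM camptothecin, exposed to pin-transferred compounds, and grown at 37 °C for at least 48 hr. Viability was read as ATP luminescence.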
# VP16 counter: Gal4-VP16 reporter inhibition counter-screen; Drosophila S2 Gal4-VP16 UAS-luciferase, luminescence, 20 h; Potency, µM (titrated, usually from 53.6 µM), inactives show at the highest dose activity, negative = inhibition, hits mostly inhibitors; 310,000 tested, 3.5% active;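 also: Gal4-VP16 expression switched on by copper sulfate through the metallothionein promoter; potency is read from the fitted curve at half-maximal effect; nearly all actives have a fitted effect of over 50% in size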
# LDHA block: LDHA (human) enzyme inhibition | activity change, % (values are at about 110 or 230 µM) | P00338 | purified LDHA, NADH/diaphorase-resazurin fluorescence; active compounds read low | 480,000 tested, 0.15% active; in the data active = activity change below about -30%; inconclusive = mostly about -25% to -30%;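 also: plate controls were DMSO wells for no effect and wells without enzyme for full effect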
#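 Resorufin fluorescence (ex540/em590), read at 0 and 20 min after diaphorase/resazurin addition, reports the NADH left after a 5 min room-temperature reaction of 2 nM human LDH5 with 0.06 mM NADH and 0.2 mM pyruvate.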
# IL-1B inflam inh: inflammasome signaling inhibition, IL-1 beta readout | 360,000 tested, 4.7% active | THP-1 LPS/ATP IL-1B secretion, AlphaLISA, 16 h; active compounds read low | activity change, % at 57.5 µM | AID 743279; in the data active = activity change below about -50%; inconclusive = mostly about -30% to -49%
#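 Secreted IL-1B measured by AlphaLISA bead assay after 16 h compound exposure of THP-1 cells; compounds (final up to 57.5 uM) added 1 h before LPS (250 ng/mL) and ATP (1.25 mM) stimulation; lower signal means less secretion.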
# RORgamma inh: inhibitors of mouse ROR gamma transcriptional activity; Drosophila S2 Gal4-RORgamma UAS-luciferase reporter, 20 h; AID 2551; 310,000 tested, 5.4% active; Potency, µM (titrated, usually from 53.6 µM), for the others: at the highest dose activity change, negative = inhibition, most hits filed as inhibitors; also: potency is read from the fitted curve at half-maximal effect; nearly all actives have a fitted effect of over 60% in size
# Target sequence (P51450 whole entry, looked up, the tested form may be a part): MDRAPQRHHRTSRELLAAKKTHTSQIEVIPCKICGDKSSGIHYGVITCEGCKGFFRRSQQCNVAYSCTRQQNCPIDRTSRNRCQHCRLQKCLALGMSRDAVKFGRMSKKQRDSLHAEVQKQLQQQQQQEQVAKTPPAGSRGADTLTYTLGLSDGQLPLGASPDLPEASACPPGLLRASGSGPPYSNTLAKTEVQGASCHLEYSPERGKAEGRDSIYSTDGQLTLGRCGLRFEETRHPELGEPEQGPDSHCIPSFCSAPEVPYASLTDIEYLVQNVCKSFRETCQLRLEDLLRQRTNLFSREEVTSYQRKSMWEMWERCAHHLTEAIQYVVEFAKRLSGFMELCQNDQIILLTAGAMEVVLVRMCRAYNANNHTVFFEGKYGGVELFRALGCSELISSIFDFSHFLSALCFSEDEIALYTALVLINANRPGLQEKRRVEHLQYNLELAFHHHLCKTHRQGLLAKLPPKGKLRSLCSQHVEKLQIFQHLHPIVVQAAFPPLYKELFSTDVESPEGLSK
#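 Stable Schneider cell line, Gal4 DNA-binding domain fused to ROR gamma, UAS-luciferase. Cmpd 1 hr RT → CuSO4 700 uM final → 20 hr RT → luciferase reagent 10 min → luminescence.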
# An asterisk follows results filed as active; i = inactive; ? = inconclusive; nt = not tested or not shown. Unless noted, calls follow the shape of the dose curve; as a rule, active = well fitted curve in the direction sought with a large enough effect; inconclusive = small, poorly fitted or top-dose-only effect, or another doubt; inactive = no such curve, though single readings can be large; an effect the other way counts as inactive or inconclusive. Unless noted, % is scaled to controls: 0 for no effect and ±100 for the full control effect.
SMILES,TDP1 cell noCPT,TDP1 cell CPT,VP16 counter,LDHA block,IL-1B inflam inh,RORgamma inh
COc1cccc(C(C)(O)c2nc(-c3ccc(N(C)C)cc3)cs2)c1 (stereo unspecified),21µM*,18µM*,nt,3,-19,nt
Cc1ccc2nc(-c3ccccc3)cn2c1,18µM*,?,2.8µM*,1,0,1.6µM*
CCN(CC)S(=O)(=O)c1ccc(N2CCCCC2)c(NC(=O)/C=C/c2cc(OC)c(OC)c(OC)c2)c1,12µM*,?,-3%,-7,0,23%
COC(=O)COc1ccccc1/C=C/C(=O)c1cc2ccccc2o1,nt,nt,nt,3,nt,nt
O=C(NCC(c1ccco1)N1CCOCC1)c1cc(=O)c2cc(Br)ccc2o1 (stereo unspecified),nt,nt,nt,-31*,nt,nt
Cc1cccc(-c2cccc(NC(=O)C3CCCN(C(=O)c4csc(C)n4)C3)c2)c1 (stereo unspecified),1.3µM*,1.5µM*,-2%,-2,?,?
COc1ccc(CC(=O)N2CCN(c3ccc(C4=NNC(=O)CC4C)cc3)CC2)cc1 (stereo unspecified),?,?,-8%,3,-8,44%
COc1ccccc1N1CCN(C(=O)c2cc3ccc4ccc(C)[nH]c4c3n2)CC1,21µM*,?,nt,6,nt,nt
CCN(CC)C(=O)Oc1ccc(Cl)c2cccnc12,-11%,4%,?,-5,-4,17%
COc1ccc(/C=C2/C(=O)ON=C2C)cc1Br,?,?,7%,7,-88*,-1%
CCOc1ccccc1NS(=O)(=O)c1ccc(N2CCCCS2(=O)=O)cc1,?,?,nt,-19,nt,nt
O=C(c1ccc(F)cc1)C1CCN(C(=O)c2ccc(Cl)cc2)CC1,18µM*,?,nt,3,-10,nt
Cc1ccc(S(=O)(=O)c2c(N)n(Cc3ccco3)c3nc4ccccc4nc23)cc1C,?,?,10%,-5,?,13%
COc1ccc2c(CC(=O)NCCN3C(=O)S/C(=C\c4cccnc4)C3=O)coc2c1,?,?,-20%,0,-25,-33%
O=C(Nc1ccc(F)cc1)C1CCN(c2ncnc3c2sc2ncccc23)CC1,nt,nt,nt,-5,nt,nt
Cc1cccc(C)c1C(O)c1ncc(-c2cccc(C(F)(F)F)c2)[nH]1 (stereo unspecified),?,?,nt,-12,-26,nt
Cc1ccccc1Nc1nc(-c2sc(NC(=O)c3ccc([N+](=O)[O-])cc3)nc2C)cs1,nt,nt,-15%,nt,nt,-17%
COc1ccc(CCNC(=O)CCc2nnc(Cc3ccc4c(c3)OCO4)o2)cc1,18µM*,23µM*,-2%,-7,i,-7%
O=C(CN1CCC2(CC1)OCCO2)Nc1ccc(F)cc1,nt,nt,nt,-6,nt,nt
O=C(N/N=C/c1cccs1)C(=O)Nc1cccc(Cl)c1,?,0%,10µM*,-7,7,3.2µM*
FC(F)(F)c1ccccc1-n1c(-c2cnccn2)n[nH]c1=S,-19%,-6%,-1%,1,17,11µM*
Cc1ccc(NC(=S)NC(=O)C2CCCCC2)c(Br)c1,15µM*,?,nt,4,46,nt
O=C(Nc1ccc(Cl)cc1)Nc1nc(-c2ccccc2O)cs1,4.6µM*,5.2µM*,-11%,1,-69*,1%
C/C(N)=C(/C#N)C(=O)CSc1nc2ccccc2c(=O)n1Cc1ccc(F)cc1,?,?,3.5µM*,0,-11,2.8µM*
COc1ccc(OCC(=O)NNC(=S)NC(=O)C2CC2)cc1,?,16µM*,6%,0,29,-13%
COc1ccc(C2Oc3c(C(C)(C)C)cc(C(C)=O)c4c(OC(C)=O)c(C(C)(C)C)cc2c34)cc1OC (stereo unspecified),nt,nt,nt,7,nt,nt
COc1ccc(-c2nn3c(=O)cc(CN4CCN(C(=O)/C=C/c5ccccc5)CC4)nc3s2)cc1,?,-11%,nt,-3,nt,nt
O=C(C[n+]1csc2ccccc21)c1ccc(I)cc1,11µM*,?,nt,-9,nt,nt

# Source: PubChem BioAssay
